In PubChem BioAssay AID2781 (National Center for Advancing Translational Sciences (NCATS), 2010) one finds outcome data, which are given here for two compounds.

The source made the active and inactive calls.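 How the source made its calls: active means compound whose NMR saturation transfer difference test with menin is positive, showing direct binding to the protein; inactive means the rest.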

The test deals with Menin (Homo sapiens) (UniProt O00255). Briefly: Confirmation of Inhibitors Targeting the Menin-MLL Interaction in MLL Related Leukemias: NMR spectroscopy to verify direct binding of compounds to menin. The conditions noted are these: purified menin, NMR STD binding, 100 uM. From the text:
qHTS Assay for Inhibitors Targeting the Menin-MLL Interaction in MLL Related Leukemias NIH Chemical Genomics Center [NCGC] NIH Molecular Libraries Probe Centers Network [MLPCN] MLPCN Grant: MH084875-01A1 Assay Submitter (PI): Jolanta Grembecka, Tomasz Cierpicki, University of Virginia Translocations of the MLL (Mixed Lineage Leukemia) gene are frequently found in human leukemias affecting both children and adults. Fusion of MLL to one of more than 60 genes results in generation of oncogenic proteins upregulating Hox genes, which are vital to blood cell development. Patients harboring fusion of the MLL gene suffer from aggressive leukemias and respond poorly to available therapies. All of the oncogenic fusion proteins have a preserved N-terminal fragment of MLL that has been identified to interact with menin. It has been recently discovered that association with menin is critical to the leukemogenic activity of the MLL fusion oncoproteins. Selective targeting of the menin-MLL interaction could provide an attractive therapeutic approach to develop novel drugs for MLL-related leukemias. Small molecules blocking the menin-MLL interaction should reverse the oncogenic potential of MLL fusion proteins. We have developed and optimized a fluorescence polarization-based assay for the identification of Menin-MLL inhibitors. The assay was run employing two different MLL-derived peptides. […]

Menin (Homo sapiens), sequence (O00255 whole entry, looked up, the tested form may be a part): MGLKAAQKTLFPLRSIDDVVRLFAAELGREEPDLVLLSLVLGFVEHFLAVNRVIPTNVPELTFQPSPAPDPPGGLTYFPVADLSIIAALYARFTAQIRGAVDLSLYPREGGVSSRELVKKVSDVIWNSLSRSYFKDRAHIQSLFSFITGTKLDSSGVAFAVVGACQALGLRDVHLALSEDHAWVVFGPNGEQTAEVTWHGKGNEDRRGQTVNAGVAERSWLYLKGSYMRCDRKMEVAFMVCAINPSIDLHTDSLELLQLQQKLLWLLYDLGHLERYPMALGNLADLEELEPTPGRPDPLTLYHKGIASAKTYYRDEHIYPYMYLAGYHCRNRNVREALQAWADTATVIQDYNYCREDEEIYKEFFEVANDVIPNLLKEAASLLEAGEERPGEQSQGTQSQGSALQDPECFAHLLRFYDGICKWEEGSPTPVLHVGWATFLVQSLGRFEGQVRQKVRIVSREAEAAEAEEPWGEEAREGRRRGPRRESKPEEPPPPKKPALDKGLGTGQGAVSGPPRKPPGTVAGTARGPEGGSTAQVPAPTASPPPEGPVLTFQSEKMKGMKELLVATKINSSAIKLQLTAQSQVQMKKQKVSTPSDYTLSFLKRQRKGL

`CCCCn1c(=O)c(C(=O)Nc2ccsc2C(=O)OC)c(O)c2ccccc21`: the outcome is “inactive; negative”.

For `c1cc2cc(c1)C[n+]1ccc(c3ccccc31)NCc1ccc(cc1)CNc1cc[n+](c3ccccc13)C2`, the outcome was “inactive; negative”.
